HSF1 activator – increases HSF-1 driven luciferase reporter signal. NIH3T3-HGL HSF-1 luciferase reporter, MG132, 8 h; 100% = twice DMSO control signal. activation, % at 9 µM. 300,000 compounds, 1.7% hits;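 active means mean replicate activation of at least 50% with a set share of replicates each reaching 50%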
dFosB act – enhances mouse delta FosB homodimer DNA binding | P13346 | purified delta FosB, TAMRA-CDK5 oligo fluorescence polarization; percent of positive-control signal above neutral wells | activation, % at 25 µM | 340,000 compounds, 0.99% hits;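 active means mean activation above about 17%, with every replicate also reaching it, limit read from the data, passing the limit was not always enough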
Target sequence (P13346 whole entry, looked up): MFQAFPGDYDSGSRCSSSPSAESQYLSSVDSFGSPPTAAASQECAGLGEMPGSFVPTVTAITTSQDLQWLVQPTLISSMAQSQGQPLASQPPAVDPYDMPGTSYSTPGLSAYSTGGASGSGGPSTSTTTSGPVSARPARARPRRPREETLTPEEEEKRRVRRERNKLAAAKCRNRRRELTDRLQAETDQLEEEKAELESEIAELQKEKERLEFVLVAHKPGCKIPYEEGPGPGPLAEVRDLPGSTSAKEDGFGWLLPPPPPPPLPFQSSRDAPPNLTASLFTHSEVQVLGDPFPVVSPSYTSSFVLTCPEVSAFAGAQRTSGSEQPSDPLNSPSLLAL
HSP90 inh – inhibitors of HSP90 luciferase refolding in rabbit reticulocyte lysate. luciferase refolding luminescence, 3 h. inhibition, % at 5.6 µM. 290,000 compounds, 0.91% hits. AID 1789;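 active means inhibition above the screen-wide mean plus 3 SD, computed separately per campaign, cut at about 16% in these data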;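 further: inhibitors lower the luminescence because luciferase stays unfolded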
Platelet DG rel – platelet dense granule release activity; human platelet-rich plasma, SFLLRN dense granule ATP release, luminescence; inhibition, %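 (compounds screened at 7.5 µM in platelet-rich plasma)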; 300,000 compounds, 0.22% hits; AID 1663;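 active means mean replicate score, as percent of positive control, at or above 50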
HSF1 inhib – HSF1 inhibition | 300,000 compounds, 0.77% hits | NIH3T3-HGL HSE-luciferase, MG132-induced, luminescence 8 h; hits give low values | activity change, negative = inhibition, % at 7.5 µM (by protocol);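 active means more than half of replicate wells show activity change below -50%, luminescence cut by over half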;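 further: luciferase reports HSF-1 transcriptional activity via heat shock element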
MPTP block – permeability transition pore inhibition | isolated mouse mitochondria, Ca2+ swelling absorbance, 30 min | inhibition, % at 10 µM | 360,000 compounds, 1.4% hits;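 active means inhibition of 50% or more, scaled per plate between neutral and stimulator controls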
Numbers stand for hits; – = inactive; · = no result shown. Compounds with a hit are over-represented: about 4.9% of the library has one in this group of screens.

SMILES | HSF1 activator | dFosB act | HSP90 inh | Platelet DG rel | HSF1 inhib | MPTP block
Fc1ccccc1-c1nc2nc3ccccc3nc2n1CC1CCCO1 (stereo not given) | 63 | – | – | – | – | –
Cc1ccc(/C=C2\Sc3ccccc3C2=O)s1 | – | – | – | – | – | –
CCOc1cc(C(c2c(C)[nH][nH]c2=O)c2c(C)[nH][nH]c2=O)ccc1OC(=O)c1cccc([N+](=O)[O-])c1 | – | – | – | – | – | –
O=c1oc(-c2ccccc2)cc(Cl)c1Cl | 454.7 | – | – | – | – | –
CCOc1ccc(OCCSc2nc3ccccc3[nH]2)cc1 | – | – | – | – | – | –
CC(NC(=O)/C=C/c1ccco1)c1nc2ccccc2n1Cc1cccc(Cl)c1 (stereo not given) | 70.3 | – | – | – | – | –
NC1=NC(=O)/C(=C/c2cn(Cc3ccccc3)c3ccccc23)S1 | 60 | – | – | – | – | –
COc1ccccc1-c1cnc(C(O)c2ccc(SC)cc2)[nH]1 (stereo not given) | · | · | · | · | · | –
CC(=O)Nc1ccc(C=NNc2ccc([N+](=O)[O-])cc2S(=O)(=O)Nc2ccccc2C(=O)O)cc1 | · | – | · | · | · | –
CC1(C)CC(NC(=O)COc2ccc(Br)cc2Cl)CC(C)(C)N1 | – | – | – | – | – | –
Clc1ccc(-c2cc(CSc3ccccc3)on2)cc1 | 65.8 | – | – | – | – | –
COc1cc(/C=N/N2CCN(C3c4ccccc4-c4ccccc43)CC2)cc(OC)c1OC | 103 | – | – | – | – | –
Cc1cccc(OCC(=O)Nc2ccncc2)c1 | – | – | · | – | – | –
CC1(C(=O)OCC(=O)Nc2nc(-c3ccc(F)c(F)c3)cs2)CC1(Cl)Cl (stereo not given) | – | – | – | – | – | –
Cc1ccc(CN(C)C(=O)c2cc(COc3ccc(F)cc3Cl)on2)o1 | 54 | – | – | – | – | –
COc1ccc(NC(=O)Nc2cccc(Cl)c2Cl)c(OC)n1 | – | – | – | – | – | –
CCN(CCCNC(=O)CCc1nc(-c2ccc(OC)cc2)no1)c1cccc(C)c1 | 61.6 | – | – | – | – | –
COc1cccc(-c2nc(-c3ccc(C(=O)O)cc3)no2)c1 | – | – | · | 50.1 | – | –
COCCCNC(=O)c1c(N)n(/N=C/c2cccs2)c2nc3ccccc3nc12 | – | – | – | – | – | –
Cc1nc(C2CCC3C4CCC5=CC(=O)CC[C@]5(C)C4CC[C@]23C)cs1 (stereo not given in full) | – | · | – | – | – | ·
O=C(CCc1nnc2ccc(N3CCC4(CC3)OCCO4)nn12)NCc1ccc(F)cc1 | – | – | – | – | -72.2 | –
COc1ccccc1-n1ccnc(SCC(=O)NC2CCCC2)c1=O | – | – | · | – | – | –
Nc1ncnc(Nc2ccccc2Cl)n1 | – | – | – | – | – | –
CCOC(=O)C1(Cc2cccc(OC)c2)CCN(CC=C(C)C)CC1 | – | – | – | 57 | – | –
Cc1ccc(/C=C/C(=O)Nc2nccs2)o1 | 62.3 | – | – | – | – | –
SMILES | HSF1 activator | dFosB act | HSP90 inh | Platelet DG rel | HSF1 inhib | MPTP block
Cc1ccc(CNC(=O)C(=O)NCC2OCCN2C(=O)c2ccc3c(c2)OCO3)cc1 (stereo not given) | – | 17 | – | – | – | –
CC(NC(=O)c1cc(-c2ccccc2)nc2ccccc12)C1CCCO1 (stereo not given) | 52 | · | – | – | – | ·
O=C(COC(=O)c1ccccc1C(=O)c1ccccc1)NCCc1ccccc1 | 55 | – | – | – | – | –
Cc1cc(C)n(CCC(=O)Nc2ccc3c(c2)OCCO3)n1 | – | – | – | – | – | –
O=C(NN1CCCCC1)c1cnn2c(C(F)F)cc(-c3ccccc3)nc12 | – | – | – | – | – | –
CCCCN1C(=O)/C(=C2\SC(N3CCCCC3)=NC2=O)c2ccccc21 | 51.4 | – | – | – | – | –
COc1ccc(/C=C2\SC(=S)N(CC(=O)NC3C=CS(=O)(=O)C3)C2=O)cc1 (stereo not given) | – | 85.3 | – | – | – | –
COCC(C)NC(=O)/C(=C/c1ccccc1)c1ccccc1 (stereo not given) | 60 | – | – | – | – | –
COc1ccc(CNC(=O)Nc2nc(C(N)c3ccccc3)cs2)cc1 (stereo not given) | · | · | · | · | · | –
NS(=O)(=O)c1ccc(NS(=O)(=O)c2ccc(NC(=S)Nc3ccccc3)cc2)cc1 | 53.8 | – | – | – | – | –
O=C1Cc2ccccc2C(=O)N1Cc1cccc(Cl)c1 | – | – | 16.2 | – | – | –
COc1cc(/C=N/Nc2nc3ccccc3s2)ccc1OC(=O)c1ccccc1F | 84.7 | – | – | – | – | –
CCn1c(SCC(=O)c2ccc(Cl)cc2)nnc1C(C)C | 145 | – | – | – | – | –
COc1cccc(NC(=S)Nc2ccc(F)cc2)c1 | – | – | – | – | – | –
O=C(/C=C\c1ccccc1OC(=O)c1ccccc1F)c1cc2ccccc2o1 | 166.3 | – | – | – | – | –
CCNC(=O)C(=O)N/N=C/c1cc([N+](=O)[O-])ccc1O | – | – | – | – | – | –
Cc1ccc(C2=NN(S(C)(=O)=O)C(c3ccc4nccnc4c3)C2)cc1 (stereo not given) | – | – | – | – | – | –
O=C(Nc1ccccc1)C(=O)Nc1ccc2c(c1)N(C(=O)C1CC1)CCC2 | – | – | · | 89 | – | –
COc1ccc2c(c1)C=Cc1ccccc1O2 | – | · | · | – | – | ·
O=C(NCCc1ccc(O)c(O)c1)C1COc2ccccc2O1 (stereo not given) | 121 | – | – | – | – | –
O=C(Nc1nc2c(s1)CCc1ccccc1-2)c1cccs1 | 57.5 | – | – | – | – | –
Cc1nn(C)c(C)c1CNC(=O)Nc1ccc(Cl)cc1 | – | – | – | – | – | –
S=C(Nc1ccccc1)Nc1ccccc1Br | – | – | – | – | – | –
O=C(OCC(=O)N1CCN(Cc2ccccc2)CC1)c1cc(Cl)ccc1[N+](=O)[O-] | · | – | · | · | · | –
CCOC(=O)C1(Cc2ccc(OC)cc2)CCN(C(=O)c2cc3ccccc3[nH]2)CC1 | 77 | – | – | – | – | –
SMILES | HSF1 activator | dFosB act | HSP90 inh | Platelet DG rel | HSF1 inhib | MPTP block
O=C1OC[C@H](Cc2ccc3c(c2)OCO3)/C1=C\c1ccc2c(c1)OCO2 | – | – | · | – | – | –
CCCCc1ccc(NC(=O)c2cnccn2)cc1 | – | – | 16.8 | – | – | –
COc1ccc(/C=C(/C(=O)c2cccs2)N2C=CC=CC2=C(C#N)C#N)cc1 | 176.9 | – | – | – | – | –
CCc1ccc(-c2csc(NC(=O)c3cccnc3)n2)cc1 | – | – | – | – | – | –
CCOC(=O)C=Nc1c(N)n(C)c(=O)n(C)c1=O | – | – | – | – | – | –
O=C(CSc1ccncc1)Nc1ccc2ccccc2c1 | – | – | – | – | – | –
Cc1c(NC(=O)C(C)N2CC(C)OC(C)C2)c(=O)n(-c2ccccc2)n1C (stereo not given) | 60 | – | – | – | – | –
COc1ccccc1C(=O)NC(=S)Nc1ccccc1N1CCCC1 | – | – | – | – | -57.8 | –
CCCCCCC[C@@H](C/C=C/CCC(=O)O)OC | · | – | · | · | · | –
Cn1ccc(NC(=O)Nc2cccc(C(F)(F)F)c2)n1 | – | – | – | – | – | –
Cc1cccc2c1-c1sc(C(=O)Nc3ccccc3N3CCN(C)CC3)cc1CO2 | – | 25.6 | – | – | – | –
Cc1nn(C)cc1CNC(=O)C1CCC(=O)N(CC2CCCCC2)C1 (stereo not given) | – | – | – | 55.8 | – | –

Screening results from PubChem BioAssay.
